High-throughput results deposited in PubChem by several laboratories.
SARS 3CLpro inh-1 – SARS-CoV 3CLpro protease inhibition; P0C6X7; recombinant SARS-CoV 3CLpro, quenched FRET peptide cleavage; inhibition, % at 6 µM; 290,000 tested, 0.14% active; AID 1706; in the data active means inhibition above about 12%
PrPC surface inh – reduces human prion protein on the cell surface | P04156 | cell surface PrPC, TR-FRET read-out | inhibition, % at 13.8 µM | 370,000 tested, 0.43% active | AID 720596; in the data active means inhibition above about 24%; further: 0% = median of the test wells and 100% = reference compound wells
SSB-PriA inh – blocks PriA binding to SSB C-terminal tail; AlphaScreen SSBct-PriA binding, biotinylated peptide; inhibition, % at 33 µM; 430,000 tested, 0.6% active; AID 1272365; in the data active means inhibition mostly above about 37%, no sharp cut-off; inactive means mostly below about 20%;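 further: plate controls were negative control peptide for no effect and reference peptide for full effect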
BJeLR viability – kills HRASV12-expressing BJeLR cells; BJeLR (HRASV12) viability, CellTiter-Glo ATP luminescence, 48 h; inhibition, % (test concentration not listed); 300,000 tested, 0.17% active; AID 1554; in the data active means inhibition above about 50%
PrP UTR inh – suppresses PrP 5' UTR mRNA reporter expression. cell-based PrP 5' UTR mRNA reporter, plate reader. inhibition, % (no concentration beside the values). 340,000 tested, 0.35% active; in the data active means inhibition above about 52%; further: 0 = median of the neutral control wells
SARS 3CLpro inh-2 – SARS 3CLpro inhibition, confirmation assay. QFRET protease activity assay. AID 1879. inhibition, % at 6 µM. shares compounds with SARS 3CLpro inh-1. 380 tested, 36% active; in the data active means inhibition above about 13%
Numbers without * were called inactive; nt = not tested or not shown. Sampled rows, rich in hits. Any-hit rate of the full collection: about 1.2%.

SMILES	SARS 3CLpro inh-1	PrPC surface inh	SSB-PriA inh	BJeLR viability	PrP UTR inh	SARS 3CLpro inh-2
COc1ccccc1CNC(=O)CSc1nc(-c2ccccc2)cn1N	-5	-2	9	-7	-1	nt
Cc1noc(NS(=O)(=O)c2ccc(NC(=O)Nc3ccc(Cl)c(Cl)c3)cc2)c1C	16*	-1	-9	-3	-24	10
O=S(=O)(Nc1ccc(Cl)cc1)c1ccccc1F	nt	nt	-9	nt	nt	nt
COC(=O)c1ccc(C=NNC(=O)CC(=O)NC(C)C)cc1	nt	nt	-9	nt	nt	nt
COCCNC(=O)C(c1cccc(OC)c1)N(Cc1cccs1)C(=O)Cn1nnc2ccccc21 (stereo not given)	32*	-4	-14	-11	-4	35*
Cc1ccc(-c2cc(NC(=O)c3ccccc3[N+](=O)[O-])n[nH]2)cc1	16*	-14	6	2	-15	14*
O=C(CC(=O)Nc1cccnc1)Nc1cccnc1	0	1	-2	3	-7	nt
Cc1ccc(C(=O)n2cnc3ccccc32)cc1C	19*	1	-15	-4	-10	26*
CCN1C(=O)Cc2cc(NC(=O)c3cccc(C)c3)ccc21	nt	nt	-1	nt	nt	nt
O=C(Nn1cnc2ccccc2c1=O)c1ccc(Br)cc1	14*	7	-2	4	-14	8
COc1ccccc1NC(=O)c1ccc(N)cc1	3	0	-3	-1	-16	nt
Cc1ccc(F)cc1CNC(=O)c1cc(COc2ccc3ncccc3c2)on1	2	14	1	29	-33	nt
COc1cc(/C=N/NC(=O)/C(=C\c2ccc3c(c2)OCO3)NC(=O)c2ccccc2)ccc1O	13*	-16	nt	10	-22	2
CC(C)(C)c1ccc(C(=O)Nc2ccc(S(=O)(=O)Nc3cnc4ccccc4n3)cc2)cc1	14*	-8	-12	7	-16	8
Cc1nn(-c2ccccc2)c(N)c1C(c1ccccc1)c1c(C)nn(-c2ccccc2)c1N	14*	0	6	-3	-9	-1
CCOC(=O)C1CCN(c2ncnc3c2cnn3-c2ccc(OC)cc2)CC1	-5	4	-8	nt	4	nt
O=C(Cc1ccc(Cl)c(Cl)c1)Nc1cccnc1	23*	9	-15	-9	-15	21*
COC(=O)c1ccc(C)c(-n2c(N)c(C(=O)NCc3ccco3)sc2=S)c1	nt	nt	31	nt	nt	nt
O=C(CSc1nnc(Cc2cc(=O)[nH]c(=O)[nH]2)n1-c1ccccc1)c1ccccc1	nt	nt	-8	nt	nt	nt
CCN1CCc2nc(NC(=O)c3ccc(C#N)cc3)sc2C1	nt	nt	-9	nt	nt	nt
O=C(c1c[nH]c(=O)n(Cc2ccccc2Cl)c1=O)N1CCCc2ccccc21	nt	nt	6	nt	nt	nt
Cc1nc2ccccc2c(=O)n1N=Cc1c(O)ccc2oc3c(c12)CCCC3	nt	nt	-10	nt	nt	nt
COc1ccc(/C=C2\SC(=S)N(CCC(=O)Nc3ccc(C(=O)O)cc3)C2=O)cc1	1	-9	-4	-10	-16	nt
O=C(O)c1cc(NN=C2c3ccccc3-c3ccccc32)ccc1Cl	14*	-2	-4	2	-7	11
CCOc1ccc(CC(O)=C2C(=O)CC(C)(C)CC2=NCC(=O)O)cc1OCC	nt	nt	-8	nt	nt	nt
SMILES	SARS 3CLpro inh-1	PrPC surface inh	SSB-PriA inh	BJeLR viability	PrP UTR inh	SARS 3CLpro inh-2
CCOC(=O)c1c(N)sc(C(O)(C(F)(F)F)C(F)(F)F)c1-c1ccccc1	12*	-3	5	-3	-13	10
COc1ccc(NC(=O)Nc2ccc(CN3CCN(c4ccccn4)CC3)cc2)cc1	nt	nt	26	nt	nt	nt
NS(=O)(=O)c1ccc(Nc2ccc([N+](=O)[O-])c3nonc23)cc1	15*	-60	6	17	-17	6
C[C@@H]1[C@@H](Sc2ccccc2)CC(=O)O[C@@H]1c1ccc(-c2ccccc2)cc1	nt	7	-27	6	-17	nt
C=CCc1c(C)nc2c(C)cccc2c1SC(=N)N	16*	7	-11	-9	-13	1
COc1ccc(CC(=O)NC(C)c2nnc(SCCOc3ccc(OC)cc3)n2C)cc1 (stereo not given)	18*	0	-16	-5	6	-4
CCc1nnc(NS(=O)(=O)c2ccc(NC(=O)/C=C/c3ccc(F)cc3)cc2)s1	13*	-1	9	-5	-21	-2
COC(=O)c1sccc1NC(=O)Cn1ccn2nc(-c3ccc(OC)c(OC)c3)cc2c1=O	nt	nt	7	nt	nt	nt
O=C1NC(=O)N(c2ccccc2F)C(=O)/C1=C/c1cn(CC(=O)N2CCOCC2)c2ccccc12	18*	-3	-4	2	nt	18*
